High-throughput results: PubChem BioAssay, The Scripps Research Institute Molecular Screening Center
Compounds with a hit are over-represented: about 3.3% of the library has one in this group of screens.
rCAG RNA binder – binders of r(CAG) RNA repeats, primary screen, biochemical, fluorescence | r(CAG) RNA repeat, TO-PRO-1 dye displacement fluorescence | inhibition, % at 3 µM | 370,000 compounds, 1.3% hits;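 active = inhibition above the plate cutoff, the mean of all test compounds on that plate plus 3 SD, cut at about 35% in these data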;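 note: higher means more dye released from RNA so lower well fluorescence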
ABHD5 PLIN5 PPI – ABHD5-PLIN5 interaction inhibitors, primary screen, cell lysate, split luciferase complementation, luminescence; AID 602281, 2012; Perilipin-5 (Homo sapiens) + 1-acylglycerol-3-phosphate O-acyltransferase ABHD5 (Homo …; Split G. princeps luciferase complementation, 4 h; inhibition, % at 4 µM; 360,000 compounds, 0.78% hits;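 active = inhibition above the mean inhibition across every tested compound plus 3 SD, cut at about 22% in these data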
Target sequence (Q00G26 whole entry, looked up): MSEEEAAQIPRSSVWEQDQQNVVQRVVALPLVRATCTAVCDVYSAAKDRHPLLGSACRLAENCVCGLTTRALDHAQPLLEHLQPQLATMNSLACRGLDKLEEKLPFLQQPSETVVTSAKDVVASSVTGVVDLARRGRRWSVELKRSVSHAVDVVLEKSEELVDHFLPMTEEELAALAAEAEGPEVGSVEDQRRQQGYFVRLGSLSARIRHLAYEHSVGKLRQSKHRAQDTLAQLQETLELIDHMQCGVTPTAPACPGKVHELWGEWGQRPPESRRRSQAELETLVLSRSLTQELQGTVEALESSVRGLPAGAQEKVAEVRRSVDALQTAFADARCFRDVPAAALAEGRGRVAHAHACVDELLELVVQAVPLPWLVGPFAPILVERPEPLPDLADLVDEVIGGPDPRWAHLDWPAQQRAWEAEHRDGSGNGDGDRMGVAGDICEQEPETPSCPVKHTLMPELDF
Target sequence (Q8WTS1 whole entry, looked up): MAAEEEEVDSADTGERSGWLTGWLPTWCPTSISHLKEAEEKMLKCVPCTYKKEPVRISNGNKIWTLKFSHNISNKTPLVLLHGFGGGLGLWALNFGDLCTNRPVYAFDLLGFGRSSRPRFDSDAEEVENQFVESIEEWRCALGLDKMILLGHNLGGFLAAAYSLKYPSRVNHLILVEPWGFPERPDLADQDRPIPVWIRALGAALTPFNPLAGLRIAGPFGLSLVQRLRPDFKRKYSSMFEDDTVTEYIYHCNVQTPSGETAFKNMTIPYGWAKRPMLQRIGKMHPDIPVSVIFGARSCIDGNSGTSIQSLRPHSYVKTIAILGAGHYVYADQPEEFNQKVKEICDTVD
PRMT1 FP inh – PRMT1 methyltransferase inhibitors, primary screen, biochemical, fluorescence polarization | Protein arginine N-methyltransferase 1 (Homo sapiens), Q99873 | recombinant PRMT1, activity-based probe fluorescence polarization | inhibition, % at 2.79 µM | 370,000 compounds, 1.3% hits | AID 652257, 2013;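 active = inhibition above about 21% made by adding two undisclosed values, limit read from the data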
NOD2 RIPK2 PPI – NOD2-RIPK2 binding disruptors in cells, primary screen, fluorescence, CHO cells, BLA complementation; Receptor-interacting serine/threonine-protein kinase 2 (Homo sapiens), O43353; CCF4 ratio; inhibition, % at 4.98 µM; 360,000 compounds, 0.38% hits; AID 624267, 2012; in the data active = inhibition above about 21%
TLR4-MyD88 BLA – inhibitors of TLR4-MyD88 association in cells, primary screen, cell-based, HeLa CL3-4, BLA complementation, FRET ratio | HeLa CL3-4 TLR4/MyD88 BLA complementation | Toll-like receptor 4 (Homo sapiens) + Myeloid differentiation primary response protein … | inhibition, % at 8.4 µM | 200,000 compounds, 0.18% hits; in the data active = inhibition above about 25%
TLR9-MyD88 block – inhibitors of TLR9-MyD88 association in cells, primary screen, cell-based, CHO, BLA complementation, fluorescence; inhibition, % at 4.98 µM; CCF4 FRET ratio; 340,000 compounds, 0.21% hits; Toll-like receptor 9 (Homo sapiens) + Myeloid differentiation primary response protein …;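 active = inhibition above the mean over all tested compounds plus 3 SD, cut at about 21% in these data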
Hits are given with their value; n = inactive; x = no result given.

SMILES | rCAG RNA binder | ABHD5 PLIN5 PPI | PRMT1 FP inh | NOD2 RIPK2 PPI | TLR4-MyD88 BLA | TLR9-MyD88 block
C#CCOCCOCCOCCNc1nc(N2CCN(C(=O)CCCCCCCCCCNC(=O)Cn3cc(C[C@@H](C)O)nn3)CC2)nc(N2CCN(C(=O)CCCCCCCCCCNC(=O)[C@H](CCCCN)n3cc(C[C@@H](C)CC)nn3)CC2)n1 | x | 43 | x | 24 | x | n
O=[N+]([O-])c1ccc(-c2cnc(SCc3ccccc3Cl)[nH]2)cc1 | n | n | n | n | 25 | n
CC(=O)Nc1ccc(-n2c(C)ccc2-c2ccccc2)cc1 | n | n | 22.6 | n | x | n
CC(C)n1nc(C(=O)Nc2cccc(S(=O)(=O)N3CCOCC3)c2)c2ccccc2c1=O | n | n | n | n | x | n
Nc1ccc2c(c1)N1CCN=C1S2 | n | n | n | n | n | n
O=C(C[n+]1ccc(C(=O)N/N=C/c2ccc(O)cc2)cc1)c1ccccc1 | n | n | n | n | n | n
Cc1ccc(N2C(=O)c3ccccc3C2=O)cc1 | n | n | n | n | x | n
COc1ccccc1NS(=O)(=O)c1ccc(O)c(C(=O)OCc2cccc([N+](=O)[O-])c2)c1 | n | n | n | n | n | n
Cc1ccc(N=Cc2cccc(O)c2O)c(C)c1 | n | n | n | n | n | n
O=C(CCCCl)Nc1c2c(nn1-c1ccccc1)CSC2 | n | n | 23 | n | x | n
CCOC(=O)CCCCC(=O)c1[nH]c(=O)[nH]c1CSc1nc(-c2ccccc2)c(C#N)c(=O)[nH]1 | 56 | n | n | n | n | n
CN(C(=O)Cn1cc(C(F)(F)F)cc(Cl)c1=O)C1CCS(=O)(=O)C1 (configuration not stated) | n | n | n | n | x | n
Cc1cc(NC(=O)CSc2nnc(C(F)(F)F)n2C)no1 | n | n | n | n | x | n
COC(=O)[C@]1(Sc2ccc(C)cc2)CC(=O)N[C@@H]1c1ccco1 | n | n | 21 | n | x | x
O=[N+]([O-])CC(=Nc1ccc(Cl)cc1)N/N=C\c1oc(O)c2ccccc12 | 53 | n | n | n | n | n
Cc1ccc(S(=O)(=O)N2CCN(C(=O)COC(=O)c3cnc(C)cn3)CC2)c(C)c1 | n | n | n | n | x | n
CN(C)C/C=C/C(=O)Nc1cccc(-c2c[nH]c3ncnc(Oc4ccc(NC(=O)CC(=O)Nc5ccc(F)cc5)cc4F)c23)c1 | x | 24 | x | n | x | n
C/C(=N\NC(=O)c1ccccc1O)c1cccc(NC(=O)c2ccccc2)c1 | n | n | n | n | x | n
Cc1nnc(SCC2=C(C(=O)O)N3C(=O)C(NC(=O)Cc4ccccc4)C3SC2)s1 (configuration not stated) | n | n | 25 | n | x | n
O=C(CSc1nc2ccccc2c(=O)[nH]1)c1ccc(O)c(O)c1 | n | n | 23 | n | n | n
Cc1ccccc1-n1nnnc1SCC(=O)NNC(=O)c1ccc(NC(=O)CC#N)cc1 | n | n | n | n | x | n
COc1ccc(NC(=O)c2cccc(S(=O)(=O)NCc3ccco3)c2)c(OC)c1 | n | n | n | n | x | n
Cc1nc2c(C(=O)NCc3ccc(F)cc3)c[nH]n2c(=O)c1Cl | 46 | n | n | n | n | n
CS(=O)(=O)c1ccccc1-c1nnc(NC(=O)c2ccc3ncsc3c2)o1 | n | n | 28 | n | x | n
COc1ccc(C2C(C(N)=O)=C(C)Nc3nc(CCCO)nn32)cc1 (configuration not stated) | n | n | n | n | x | n
SMILES | rCAG RNA binder | ABHD5 PLIN5 PPI | PRMT1 FP inh | NOD2 RIPK2 PPI | TLR4-MyD88 BLA | TLR9-MyD88 block
CCCCN(C(=O)c1cc(-c2ccco2)nc2ccccc12)c1c(N)n(CCCC)c(=O)[nH]c1=O | n | n | 22 | n | x | n
S=c1[nH]nc(-c2n[nH]c3c2CCC3)n1/N=C/C=C/c1ccccc1 | n | n | n | n | x | x
CCN(CC)C(=S)Sc1c(-c2ccccc2)c2cc(Cl)ccc2[nH]c1=O | n | n | 24 | n | n | n
Oc1ccc(N2CCN(C(c3cccs3)c3nnnn3CCc3ccccc3)CC2)cc1 (configuration not stated) | n | n | 21.7 | n | n | n
CN(C)c1ccc(/C=C/c2ccc3c4ccccc4ccc3[n+]2-c2ccccc2)cc1 | n | 37 | n | n | n | n
Cc1cc(C)c2c(-n3cccc3)c(C(=O)NNS(=O)(=O)c3ccc(Cl)cc3)sc2n1 | 35 | n | n | n | n | n
COc1ccc(C(=O)/C=C/c2ccc(O)cc2)c(O)c1CC=C(C)C | 53 | n | n | n | n | n
O=C(Cn1c2[n+](c3ccc(C(F)(F)F)cc31)CCCCC2)Nc1ccc(Br)cc1 | x | 96 | x | n | n | n
COc1ccc(CC(O)COS(N)(=O)=O)cc1 (configuration not stated) | n | n | n | n | x | n
Cc1ccc(NC(=O)/C=C\C(=O)NCC(=O)O)cc1 | n | n | 24 | n | n | n
O=C(CC[C@H]1O[C@@H](n2ccc(=O)[nH]c2=O)[C@H](O)[C@@H]1O)N[C@@H](Cc1ccccc1)C(=O)NCc1ccccc1 | n | n | n | n | x | x
Cc1ccc(OCC(=O)c2ccc(Cl)s2)c([N+](=O)[O-])n1 | n | n | 24 | n | n | n
CCCN(CCC)CCN1CCN(C(=O)[C@H](CCc2ccccc2)NC(=O)[C@H]2O[C@@H](n3cnc4c(N)ncnc43)[C@H](O)[C@@H]2O)CC1 | n | x | n | x | x | x
Cc1ccc(-c2csc(=S)[nH]2)cc1 | n | n | 22 | n | n | n
O=C(Nc1cc2cccc([N+](=O)[O-])c2oc1=O)c1cccs1 | n | n | n | n | n | n
CN1C(C(=O)Nc2ccc(C(=O)O)cc2)=C(O)c2ccccc2S1(=O)=O | n | n | n | n | x | n
O=C1c2cccc3c([N+](=O)[O-])ccc(c23)C(=O)N1CCc1ccccn1 | n | n | n | n | x | n
CN(C)CCCN(C(=O)c1ccc(S(=O)(=O)N2CCc3ccccc32)cc1)c1nc2ccc(Cl)cc2s1 | n | n | 27 | n | x | n
C#CCOCCOCCOCCNc1nc(N2CCN(C(=O)[C@H](Cc3cc4ccccc4[nH]3)n3cc([C@@H](N)CC(C)C)nn3)CC2)nc(N2CCN(C(=O)[C@H](Cc3cc4ccccc4[nH]3)n3cc([C@@H](N)CC(C)C)nn3)CC2)n1 | x | 50.8 | x | n | n | n
